# Assay outcomes from PubChem BioAssay.
# Hits are enriched below; roughly 10% of the tested compounds scored in any of these assays.
# HP1b binding inh – HTS for Inhibitors of HP1-beta Chromodomain Interactions with Methylated Histone Tails. Chromobox protein homolog 1 (Homo sapiens), P83916. AlphaScreen HP1-beta / biotin-H3K9me3 peptide binding. Potency, µM (top dose mostly 114 µM), for inactives: at the top dose activity change, negative = inhibition, most hits filed as inhibitors. 390,000 compounds, 0.56% hits. AID 540317, 2011; also: nearly all actives have a fitted effect of over 70% in size
#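 AlphaScreen: HP1-beta (50 nM) preformed 30 min with biotin-H3(1-18)K9me3 peptide (50 nM) in PBS pH 7.4, 0.01% Tween-20. Compound added for 30 min at RT, then streptavidin donor/nickel chelate acceptor beads (10 ug/mL) for 30 min.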
# GLS inh – qHTS for Inhibitors of Glutaminase (GLS); Potency, µM (highest dose often 45.5 µM), for inactives: at the top dose activity change, negative = inhibition, hits mostly inhibitors; Glutaminase kidney isoform, mitochondrial (Homo sapiens), O94925; 410,000 compounds, 0.21% hits; GLS enzymatic activity, qHTS titration; also: % is scaled to controls: 0 for no effect and ±100 for the full control effect
#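 Two-point fluorescence kinetic (t0, 30 min RT) for hKGA; glutamate detected via glutamate oxidase–HRP–Amplex Red. Substrate: 1 mM L-glutamine solution; buffer 45 mM KH2PO4, pH 8.2.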
# G9a inh – qHTS Assay for Inhibitors of Histone Lysine Methyltransferase G9a. Histone-lysine N-methyltransferase EHMT2 (Homo sapiens), Q96KQ7. G9a H3K9 monomethylation, AlphaScreen, 2 h. Potency, µM (doses to about 102 µM), for inactives: at the top dose activity, negative = inhibition, hits mostly inhibitors. 350,000 compounds, 8.8% hits. AID 504332, 2011; also: % is scaled to controls: 0 for no effect and ±100 for the full control effect; nearly all actives have a fitted effect of over 75% in size
#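 Chemiluminescent proximity detection of H3K9 monomethylation, read after 10 min bead incubation in the dark. Reaction: 20 nM G9a, 500 nM biotin-H3K9 peptide, 20 uM SAM cofactor, 2 h, room temperature, following 15 min enzyme-compound preincubation.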
# JMJD2A Tudor inh – qHTS Assay for Inhibitors of JMJD2A-Tudor Domain | Potency, µM (series often up to 114 µM), inactives show at the top dose activity change, negative = inhibition, most hits filed as inhibitors | 390,000 compounds, 4.4% hits | Lysine-specific demethylase 4A (Homo sapiens), O75164 | AlphaScreen JMJD2A-Tudor / H3K4me3 peptide binding; also: % is scaled to controls: 0 for no effect and ±100 for the full control effect; nearly all actives have a fitted effect of over 50% in size
# BAZ2B inh – qHTS Assay for Inhibitors of BAZ2B; Bromodomain adjacent to zinc finger domain protein 2B (Homo sapiens), Q9UIF8; AlphaScreen BAZ2B-H3K14Ac peptide displacement; Potency, µM (series often up to 114 µM), inactives show at the top dose activity change, negative = inhibition, usual class: inhibitors; 360,000 compounds, 4.4% hits; also: % is scaled to controls: 0 for no effect and ±100 for the full control effect; nearly all actives have a fitted effect of over 60% in size
#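 Protein-peptide AlphaScreen: BAZ2B 50 nM, b-H3K14Ac 50 nM, 1x PBS pH 7.4 + 0.01% Tween-20. Preincubation 30 min RT; cpd 30 min RT (top 110 uM); beads 20 min RT, light-protected.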
# An asterisk follows results filed as active; ? = inconclusive; nt = no result given; [ ] = another dose, or the depositor's remark. Calls follow the shape of the dose curve; as a rule, active = well fitted curve in the direction sought with a large enough effect; inconclusive = small, poorly fitted or top-dose-only effect, or another doubt; inactive = no such curve, though single readings can be large; an effect the other way counts as inactive or inconclusive. Potency is read from the fitted curve at half-maximal effect.
SMILES,HP1b binding inh,GLS inh,G9a inh,JMJD2A Tudor inh,BAZ2B inh
COCCNC(=O)c1nc2c(nnn2Cc2cc(C)ccc2C)c(=O)[nH]1,10.2%,9.4%,11.2µM*,?,-18.0%
COc1cccc2c1[C@@H]1CN(CCCCn3c(=O)[nH]c4c(sc5ncc(-c6ccccc6)nc54)c3=O)C[C@@H]1CO2,-1.7%,10.6%,12.6µM*,?,?
COc1cc(NC(=O)CN2CCC(C)CC2)c(C)cc1[N+](=O)[O-],14.9%,1.4%,-13.0%,-21.4%,0.0%
COc1ccc(CC(=O)NCc2n[nH]c(=S)n2-c2ccccc2)cc1,44.6%,-0.2%,14.1µM*,?,-1.9%
COc1ccc(CN2CCN(Cc3ccc(C(F)(F)F)cc3)CC2)c(OC)c1,?,-4.7%,39.8µM*,5.62µM*,25.1µM*
CC(=O)Nc1ccc(S(=O)(=O)NC2(C(F)(F)F)NC(=O)N(C3CCCC3)C2=O)cc1 (stereo not given),57.7%,-2.4%,0.3%[12.7 µM],-6.0%,-3.1%
O=C(c1ccco1)N(Cc1cccc(F)c1)C1CCS(=O)(=O)C1 (stereo not given),23.3%,3.0%,-9.3%,-13.2%,56.2µM*
O=C(/C=C/c1ccco1)N(Cc1cccc(F)c1)C1CCS(=O)(=O)C1 (stereo not given),22.7%,-1.5%,39.8µM*,-23.6%,-25.8%
COc1ccccc1-n1cc(-c2ccccc2)[nH]c1=S,14.0%,-21.2%,10µM*,?,?
CS(=O)(=O)c1ccc(Cl)c(NC(=O)CSc2nncn2-c2ccccc2)c1,-13.6%,18.8%,-4.7%,-15.1%,-4.3%
O=C(NN1C(=O)c2ccccc2NC1c1cccnc1)c1ccccc1 (stereo not given),37.7%,10.5%,21.9%[59 µM],-8.2%,-8.2%
CCC(=O)NC(c1ccco1)c1cc(Cl)c2c(c1O)NCCC2 (stereo not given),nt,nt,nt,56.2µM*,nt
CCOC(=O)Cc1csc(NC(=O)/C=C/c2ccco2)n1,20.4%,-19.4%,50.1µM*,-22.3%,-28.3%
CC(C1CC2CCC1C2)n1c(-c2ccco2)n[nH]c1=S (stereo not given),?,11.2µM*,2.24µM*,20µM*,?
COc1cc(-c2ccc(N=Nc3ccc4c(S(=O)(=O)O)cc(S(=O)(=O)O)c(N)c4c3O)c(OC)c2)ccc1N=Nc1ccc2c(S(=O)(=O)O)cc(S(=O)(=O)O)c(N)c2c1O,nt,nt,7.08µM*,nt,nt
Cc1cc(Br)c(NC(=O)COC(=O)CC2CC3CCC2C3)c(Br)c1 (stereo not given),38.0%,-16.5%,nt,-2.8%,nt
CCN1CCN(c2cc(C)c3cc(NC(=S)NCc4cccs4)ccc3n2)CC1,-5.4%[57 µM],38.9%,44.7µM*,?,-36.6%
CCc1ccc2oc(C(=O)Nc3nonc3CC)c(C)c2c1,21.3%[57 µM],1.9%,21.3%,5.6%,-21.3%
CC1(C)Cc2nc3sc4c(=O)n(CC(=O)NCc5ccccc5)cnc4c3cc2CO1,25.3%,-7.1%,-12.5%[0.0925 µM],-9.6%,15.8%
Cc1ccc(C(=O)Nc2ccc(S(=O)(=O)O)c3cc(S(=O)(=O)O)cc(S(=O)(=O)O)c23)cc1NC(=O)c1cccc(NC(=O)Nc2cccc(C(=O)Nc3cc(C(=O)Nc4ccc(S(=O)(=O)O)c5cc(S(=O)(=O)O)cc(S(=O)(=O)O)c45)ccc3C)c2)c1,nt,8.91µM*,0.282µM*,nt,nt
Cc1[nH]n(-c2ccccc2)c(=O)c1C(C[N+](=O)[O-])c1ccc(Cl)cc1 (stereo not given),7.4%,?,?,?,?
O=C(Nc1cccc(Cl)c1)c1ccc(NCCCN2CCOCC2)c([N+](=O)[O-])c1,?,0.1%,13.5%[0.501 µM],?,44.7µM*
Cc1ccc(OC(=O)C2CSC3(C)CCC(=O)N23)c(Br)c1 (stereo not given),-13.5%,2.5%,-0.1%[0.501 µM],-11.7%,30.3%
Cc1cccc(-n2c(CNC(=O)c3cccc([N+](=O)[O-])c3C)n[nH]c2=S)c1,16.9%,1.6%,11.2µM*,15.8µM*,nt
Cc1ccc(NS(=O)(=O)c2ccc(-c3ccc(=O)[nH]n3)o2)cc1,21.2%,-4.1%,12.1%,-1.5%,-6.6%
SMILES,HP1b binding inh,GLS inh,G9a inh,JMJD2A Tudor inh,BAZ2B inh
N#CN1CCC(NC(=O)c2ccc(C(F)(F)F)cc2)CC1,nt,nt,nt,-12.3%,nt
CCOc1ccc(NC(=O)CN2CCN(S(=O)(=O)c3ccc(OC)cc3)CC2)cc1,-9.9%,1.3%,-24.6%[59 µM],-20.5%,-12.9%
COc1cccc(COC(=O)CCNC(=O)c2ccc(Br)cc2)c1OC,13.3%,3.2%,-9.8%,8.3%,3.4%
COc1ccccc1NC(=O)CN1CCC(n2nnc3cc(F)ccc32)CC1,42.9%,12.7%,3.3%[12.7 µM],-11.8%,-1.6%
O=C(c1ccc(Cl)cc1)C1CCCN(C(=O)/C=C/c2ccccn2)C1 (stereo not given),19.0%,0.5%,-6.0%[59 µM],-20.4%,-31.2%
Cc1ccc(-c2nc3c4ccccc4ccn3c2CN2CCCCC2)cc1,1.7%,7.6%,?,?,50.1µM*
OCCN(CC#CC(O)(c1ccccc1)c1cccc(F)c1)CCO (stereo not given),-4.8%,10.6%,nt,?,79.4µM*
Cc1ccc(N(O)C(=O)NCCCCNC(=O)N(O)c2ccc(C)cc2)cc1,16.1%,0.9%,79.4µM*,?,-27.9%
COc1ccc(NC(=O)CN2CCN(c3ccc(F)cc3)CC2)cc1,-2.2%,30.0%,-1.8%,25.1µM*,-14.3%
Cc1ccccc1CN1CCNC(=O)C1CC(=O)N(C)CCC1CCOCC1 (stereo not given),37.8%,-0.8%,23.5%[0.0925 µM],-12.4%,-1.2%
COc1ccc(CNC(=O)CCc2c(C)nn(-c3ccc(N4CCCCC4)nn3)c2C)c(OC)c1,-8.0%,-7.5%,16.5%[59 µM],89.1µM*,-31.2%
Cc1ccc(-c2nnc(Nc3ccc(Cl)cc3)c3ccccc23)cc1S(=O)(=O)NCC1CCCO1 (stereo not given),45.6%,14.3%,-13.1%[59 µM],-9.3%,-1.7%
CCOC(=O)c1c(NC(=O)CN2C(=O)NC3(CCCCC3C)C2=O)sc(C(=O)N(C)C)c1C (stereo not given),20.5%,3.7%,9.0%[0.501 µM],-12.2%,-4.2%
CCC1CCCCN1CCCNC(=O)CN1C(=O)CSc2ccc(S(=O)(=O)N3CCOCC3)cc21 (stereo not given),50.2%,-12.3%,14.0%,-10.1%,-10.6%[57.1 µM]
